# TDP1 cell CPT – DT40-hTDP1 cell growth loss with CPT | chicken DT40 Tdp1-/-;hTDP1 cells + 20 nM CPT, ATP luminescence, 48 h | Potency, µM (top dose mostly 46.2 µM), for the others: at the top dose activity change, negative = growth inhibition, hits mostly inhibitors | 420,000 compounds, 12% hits | AID 686979; note: nearly all actives have a fitted effect of over 55% in size
#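 Chicken DT40 Tdp1-/- cells stably complemented with human TDP1 were seeded at 400 cells/well in medium containing 20 nM camptothecin, exposed to pin-transferred compounds, and grown at 37 °C for at least 48 hr. Viability was read as ATP luminescence.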
# KB-V1 MDR tox – KB-V1 MDR subline cytotoxicity | Potency, µM (titrated, usually from 46.1 µM), hits mostly cytotoxic | KB-V1 MDR cells viability, CellTiter-Glo, 72 h | 400,000 compounds, 3.4% hits; note: nearly all actives have a fitted effect of over 60% in size
#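 KB-V1 cells (P-gp-expressing MDR subline of KB-3-1) in phenol-red-free DMEM with 10% FBS were exposed to library compounds over a concentration series for 72 h at 37 degrees C. Viability read by CellTiter-Glo luminescence; concentration-effect curves fitted after normalization.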
# KB-3-1 cytotox – kills parental KB-3-1 adenocarcinoma cells. KB-3-1 viability, CellTiter-Glo ATP luminescence, 72 h. Potency, µM (series often up to 46.1 µM), most hits filed as cytotoxic. 400,000 compounds, 1.4% hits. AID 1347075; note: nearly all actives have a fitted effect of over 60% in size
#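 72 h, 37 °C compound treatment of KB-3-1 parental cells; CellTiter-Glo added, 10 min, luminescence read. Data corrected against DMSO-only plates and normalized before curve fitting.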
# TDP1 cell noCPT – qHTS for Inhibitors of human tyrosyl-DNA phosphodiesterase 1 (TDP1): qHTS in cells in absence of CPT | DT40 Tdp1-/- hTDP1 cells, no CPT, ATP luminescence, 48 h | Potency, µM (doses to about 46.2 µM), for the others: at the highest dose activity change, negative = growth inhibition, usual class: inhibitors | 420,000 compounds, 15% hits | AID 686978, 2013; note: nearly all actives have a fitted effect of over 55% in size
#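 Growth kinetics read by CellTiter-Glo luminescence after ≥48 hr at 37 °C. Cells: DT40 Tdp1-/- stably carrying human TDP1, 400 per well, compound exposure in the absence of CPT (DMSO vehicle).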
# HT1080 IDH1KD tx – kills HT-1080 cells with IDH1 knockdown. HT-1080 IDH1 knockdown viability, ATP luminescence, 48 h. Potency, µM (top dose mostly 46.1 µM), inactives show at the highest dose activity, negative = toxicity, usual class: cytotoxic. 360,000 compounds, 2% hits. AID 686971;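 note: 0% = DMSO wells and -100% = cell-free medium wells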
#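 Luminescent ATP read-out (CellTiter-Glo, 10 min at room temperature) after 48 h compound exposure at 37 °C gave viability of IDH1-knockdown HT-1080 cells. Activity was normalised to DMSO and cell-free wells, then fitted as concentration-response curves.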
# HT1080-NT tox – kills 2HG-producing HT-1080-NT fibrosarcoma cells; Potency, µM (series often up to 46.1 µM), for the others: at the highest dose activity, negative = less viability, usual class: cytotoxic; 360,000 compounds, 1.6% hits; HT-1080-NT fibrosarcoma viability, CellTiter-Glo ATP luminescence, 48 h;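 note: NT is the 2HG producing partner of a matched IDH1 knockdown line; 0% = DMSO-treated cells and -100% = media-only wells without cells; nearly all actives have a fitted effect of over 55% in size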
#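 750 cells/well, RPMI + 5% FBS; 2 h settle, compound pin-transfer, 48 h at 37 degrees C. CellTiter-Glo 10 min RT, luminescence. Normalized to DMSO and media-only wells.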
# Active calls of the source: *; i = inactive; u = inconclusive; x = no result shown; ! = not active in a repeat; [ ] = dose if it differs, or a comment. A selection: hits, their analogues and other compounds. The true share with any hit is near 19%. Calls come from the whole dose curve; as a rule, active = well fitted curve in the direction sought with a large enough effect; inconclusive = small, poorly fitted or top-dose-only effect, or another doubt; inactive = no such curve, though single readings can be large; an effect the other way counts as inactive or inconclusive. Unless noted, % is set by controls: 0 for no effect and ±100 for the full control effect; potency is the fitted concentration of half-maximal effect.
SMILES,TDP1 cell CPT,KB-V1 MDR tox,KB-3-1 cytotox,TDP1 cell noCPT,HT1080 IDH1KD tx,HT1080-NT tox
O=C(c1c[nH]cc1-c1ccccc1)c1cccc2ccccc12,18.4µM*,i,i,14.6µM*,14.6µM*,23.1µM*
COc1ccc(C(=O)C2CCCN(Cc3ccon3)C2)cc1OC (stereo not given),-20.4%,i,i,u,-7.4%,-15.0%
O=C(c1ccc2c(c1)N(Cc1c(F)cccc1Cl)C(=O)c1ccccc1S2)N1CCC2(CC1)OCCO2,u,i,i,23.1µM*,x,x
C=CCn1c(O)c(C(C)=NCCN2CCN(C(=S)NC)CC2)c(=O)[nH]c1=O,1.9%,i,i,2.6%,-1.3%,17.4%
COc1ccc(-n2c(SC)nc3ccccc3c2=O)cc1,14.6µM*,i,i,18.4µM*,-1.1%,1.3%
O=C(c1cccs1)N1CCC(C(=O)O)(c2ccccc2)CC1,-17.0%,i,i,-13.2%,7.9%,4.8%
CNCC(O)c1ccc(OC(=O)C(C)(C)C)c(OC(=O)C(C)(C)C)c1 (stereo not given),9.03µM*!,i,i,u,-12.8%,-5.5%
FC(F)(F)c1cccc(C2=CCN(CCc3ccc4ccccc4c3)CC2)c1,-18.0%,x,x,-47.6%,x,x
COc1cc(CN2CCCC(C(=O)c3sccc3C)C2)cc(OC)c1O (stereo not given),u,i,i,u,2.2%,-1.6%
Cc1ccc(-n2c(C)nc3ccccc3c2=O)c(C)c1,u,i,i,16.4µM*,-0.5%,5.0%
COc1ccc(C(=O)C2CCCN(Cc3cnc(C)s3)C2)c(OC)c1 (stereo not given),16.4µM*,u,u,8.2µM*,u,-9.1%
COc1ccc(C(=O)Cn2c(NCCCl)nc3ccccc32)cc1,20.6µM*,i,i,-26.3%,-1.5%,-12.2%
Cc1nn(Cc2ccc(Cl)cc2Cl)c(Cl)c1C(=O)NC1CCCc2ccccc21 (stereo not given),16.4µM*,u,i,11.6µM*,0.5%,7.7%
COc1ccc(-n2c(-c3ccccc3[N+](=O)[O-])nc3ccccc3c2=O)cc1,23.1µM*,i,i,14.6µM*,6.8%,1.9%
CCCOP(=O)(OCCC)C1(Nc2ccc(C)cc2)CCCCC1,-24.1%,i,i,u,-14.1%,-16.0%
CCC(C(=O)Nc1ccccc1F)N1C(=O)CN=C(c2ccccc2)c2ccccc21 (stereo not given),u,u,u,23.1µM*,x,x
Cc1cc(-c2cc(C)c(N)c(C)c2)cc(C)c1N,-4.7%,i,i,-14.2%,-2.5%,5.9%
COC(=O)[C@H]1[C@@H](OC(=O)c2ccccc2)C[C@@H]2CC[C@H]1N2C,u,x,x,-9.8%[92.5 µM],x,x
Cc1cccc(N2CCN(C(=O)c3ccc(CNc4c(N5CCC(C)CC5)c(=O)c4=O)cc3)CC2)c1C,u,i,i,16.4µM*,-1.6%,-0.7%
COc1ccc(C(=O)C2CCCN(Cc3ccccn3)C2)c(OC)c1 (stereo not given),20.6µM*,i,i,14.6µM*,-2.2%,-0.3%
COc1cccc(-n2c(/C=C/c3ccccn3)nc3ccccc3c2=O)c1,u,u,u,u,3.2%,4.5%
C/C1=C\[C@@H](C)C/C=C/[C@H]2[C@@H]3O[C@]3(C)[C@@H](C)[C@H]3[C@H](Cc4c[nH]c5ccccc45)NC(=O)[C@]32C(=O)/C=C/C(=O)[C@@H]1O,0.146µM*,i,i,0.146µM*,u,-22.2%
Cc1ccc(-n2c(C)cc(/C=N/NC(=O)c3ccc(CN4CCOCC4)cc3)c2C)cc1,u,16.4µM*,i,u,u,-15.2%
O=C(Nc1ccc(F)c(Cl)c1)N(Cc1ccc2c(c1)OCO2)C1CCN(Cc2ccccc2)CC1,u,i,i,u,x,x
COC(=O)C1=C(c2ccccc2)C[C@@H]2CC[C@H]1N2C(=O)NCCNC(C)=O,8.8%,i,i,-12.5%,0.6%,13.6%
SMILES,TDP1 cell CPT,KB-V1 MDR tox,KB-3-1 cytotox,TDP1 cell noCPT,HT1080 IDH1KD tx,HT1080-NT tox
O=C(NCC1=C(c2cccc3ccccc23)C[C@@H]2CC[C@H]1N2Cc1ccco1)c1ccncc1,23.1µM*,i,i,25.9µM*,-12.0%,-20.0%
O=P(O)(O)CN1CCNCCN(CP(=O)(O)O)CCNCC1,6.51µM*,u,u,6.51µM*,14.6µM*,2.8%
C[C@@H]1CC2(CCCC[N+]2(C)C)C[C@H]1C,1.9%,i,i,-15.1%,6.9%,3.1%
O=C(CCN1CCN(CCO)CC1)N1c2ccccc2Sc2ccc(C(F)(F)F)cc21,u,i,i,23.1µM*,-26.7%,-8.4%
COc1cc([C@@H]2c3cc4c(cc3C(O[C@@H]3O[C@@H]5CO[C@@H](C)O[C@H]5[C@H](O)[C@H]3O)C3COC(=O)[C@@H]32)OCO4)cc(OC)c1OP(=O)(O)O (stereo not given in full),0.211µM*,x,x,0.299µM*,x,x
COc1ccc(C2/C=C\CN(C(=O)Oc3ccccc3)CC(=O)N2Cc2ccc(F)cc2)cc1 (stereo not given),20.6µM*,i,i,u,-0.9%,-3.2%
COc1ccc(C(=O)OCC2CN2c2cccc([N+](=O)[O-])c2)cc1 (stereo not given),u,i,i,-24.7%,-6.5%,15.8%
S=C=Nc1cccc(C2(N3CCCCC3)CCCCC2)c1,20.6µM*,i,i,16.4µM*,18.4µM*,23.1µM*
Cc1cc(C(=O)Cn2nnc(-c3ccc(Cl)cc3)n2)c(C)n1-c1ccccc1,-18.2%,i,i,u,-14.4%,-18.1%
Cn1ccc(NC(=O)CCl)n1,u,i,i,u,u,u
C[C@@H](N)Cn1ccc2cc(F)c(Cl)cc21,-22.8%,x,x,u,x,x
CN1C(=O)c2ccccc2Sc2ccc(C(=O)N3CCC4(CC3)OCCO4)cc21,-22.0%,i,u,-3.1%,9.4%,24.1%
CCCNC(=O)N1[C@H]2CC[C@@H]1C(C(=O)OC)=C(c1cc3ccccc3o1)C2,16.4µM*,i,i,16.4µM*,9.4%,-0.9%
C=C1[C@H]2CC[C@H]3[C@]4(C)C[C@H](O[C@H]5O[C@H](CO)[C@@H](OS(=O)(=O)O)[C@H](OS(=O)(=O)O)[C@H]5OC(=O)CC(C)C)C[C@@H](C(=O)O)[C@H]4CC[C@]3(C2)[C@H]1O,2.6%,i,i,0.7%,-3.1%,3.4%
O=[N+]([O-])c1ccc(S(=O)(=O)NN=C2CCCCC2)cc1,-37.1%,i,i,u,-6.8%,-7.6%
CC(C)OP(=O)(OC(C)C)C(O)c1ccccc1F (stereo not given),19.8%,u,i,-2.5%,6.3%,12.6%
CS(=O)(=O)N1CCC2(CCCN(Cc3ccncc3)C2)CC1,-0.3%,x,x,-2.7%,x,x
Cc1ccc(-c2nc3ccccc3c(=O)n2-n2cccc2)cc1,16.4µM*,i,i,11.6µM*,2.3%,-3.3%
c1csc(CN2CC[C@@]3(CCCNC3)C2)n1,1.0%,x,x,-11.8%,x,x
